# Assay results from PubChem BioAssay (NCI).
# About 83,000 compounds went through this panel and 20% of them were active in at least one assay; those are over-represented in the sample as a whole.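 How to read the values: 0–100, growth inhibition (40 = 60% inhibited); 0, no net growth; -100 to 0, cell death (-40 = 40% of starting cells died; -100 = all dead).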 A number with no mark means an inactive call. The source made the active and inactive calls. The calls were made as follows: active = growth percent below 10; inactive = the rest.
# System: MDA-MB-468 breast
# Assay: NCI-60 one-dose screen, 48 h (100 = growth as untreated, 0 = no growth, -100 = all killed)
# Details: 10 µM unless noted
row,Structure (SMILES),growth
1,CCCCCc1ccc(S(=O)(=O)Nc2cccc(-c3csc(NC(=O)CN4CCN(CCO)CC4)n3)c2)cc1,84.8%
2,O=C(O)CNS(=O)(=O)c1ccc(Oc2ccc(S(=O)(=O)NCC(=O)O)cc2)cc1,107%
3,Cc1ccc(C(=O)N2C/C(=C/c3ccccc3)C(=O)/C(=C/c3ccccc3)C2)cc1,18.1%
4,O=C(CSc1nnc(Cc2ccccc2Nc2c(Cl)cccc2Cl)n1-c1ccccc1)N1N=C(c2ccc3ccccc3c2)CC1c1ccc(Cl)cc1 (centres undefined),114%
5,CC(C)Cc1nc(Nc2ccccc2)[nH]c(=O)c1C#N,14.5%
6,CSc1nc2nc3c(c(-c4ccc(C)cc4)c2c(=O)[nH]1)CN(C)C/C3=C\c1ccc(C)cc1,74.7%
7,O=C(Nc1ccc(I)cc1F)c1cc(Br)ccc1O,-2.63% (active)
8,Cc1nc(Nc2cccc(NC(=O)Nc3ccc(Cl)cc3)c2)c2ccccc2n1,75%
9,COc1cnc2c(c1)C(=O)c1c-2n(CCCNC(C)C)c(=O)c2cc([N+](=O)[O-])ccc12,-55.8% (active)
10,O=C1NN(c2ccccc2)C(c2cccnc2)=N/C1=C\c1cccnc1,90%
11,Nc1ccc2ccccc2c1-c1c(N)ccc2ccccc12,11.8%
12,O=C1C(Cl)=C(Nc2ccc3cn[nH]c3c2)C(=O)c2ccccc21,-82.9% (active)
13,Cc1cn(C(=O)/C(Cl)=C(/Cl)C(=O)O)c2ccccc12,108%
14,O=C(N/N=C\c1cccc([N+](=O)[O-])c1)N/N=C/c1cccc([N+](=O)[O-])c1,82%
